# Tests used:
# Test in all cases: PBM binding z-score (relative to random genomic background probes); higher = stronger binding; sequences stand for … in GC…GCGATTGACAGCGTAGAATGAAGG
# [1] = system: PPARg:RXRa DBDmut IVT, anti-RXR (DBD mutation: RXRa K156A/R161A, NR concentration 270 nM, RXRa partner concentration 90 nM)
# Outline: (§1)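 Custom Agilent 4×180K protein-binding microarrays carried double-stranded probes, each with a 34-nt variable region. These regions held direct-repeat seeds, single-nucleotide variants, half-site ablations and random human genomic background sequences. Ligand-free nuclear receptor dimers were incubated on the arrays for 1 h, antibodies against each partner (one per run) detected binding, and scanned fluorescence was regression-normalized. Binding z-scores take the random background probes as reference.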
# [2] = system: PPARg:RXRa IVT, anti-PPARg (NR concentration 270 nM, RXRa partner concentration 90 nM)
# Outline: as §1
# [3] = system: PPARg DBDmut:RXRa IVT, anti-PPARg (DBD mutation: PPARg1 K132A/R137A, NR concentration 270 nM, RXRa partner concentration 90 nM)
# Outline: as §1
# [4] = system: PPARg DBDmut IVT, anti-PPARg (DBD mutation: PPARg1 K132A/R137A, NR concentration 270 nM)
# Outline: as §1
# [5] = system: PPARg homodimer (NR concentration 180 nM)
# Outline: as §1
# [6] = system: PXR:RXRa (NR concentration 270 nM, RXRa partner concentration 90 nM)
# Outline: as §1
# [7] = system: PXR homodimer (NR concentration 270 nM)
# Outline: as §1
# [8] = system: RARa:RXR (NR concentration 270 nM, RXRa partner concentration 90 nM)
# Outline: as §1
# [9] = system: RARa homodimer (NR concentration 270 nM)
# Outline: as §1
# [10] = system: RARb:RXRa (NR concentration 270 nM, RXRa partner concentration 90 nM)
# Outline: as §1
# [11] = system: RARb homodimer (NR concentration 270 nM)
# Outline: as §1
# [12] = system: RARg:RXRa (NR concentration 270 nM, RXRa partner concentration 90 nM)
# Outline: as §1
# [13] = system: RARg homodimer (NR concentration 270 nM)
# Outline: as §1
# [14] = system: RXRa DBDmut IVT, anti-RXR (DBD mutation: RXRa K156A/R161A, NR concentration 90 nM)
# Outline: as §1
# [15] = system: RXRa homodimer (NR concentration 180 nM)
# Outline: as §1
# [16] = system: THRa:RXRa (NR concentration 90 nM, RXRa partner concentration 90 nM)
# Outline: as §1
# [17] = system: THRa homodimer (NR concentration 90 nM)
# Outline: as §1
# [18] = system: VDR homodimer (NR concentration 270 nM)
# Outline: as §1
Sequence,PBM binding z-score [1],PBM binding z-score [2],PBM binding z-score [3],PBM binding z-score [4],PBM binding z-score [5],PBM binding z-score [6],PBM binding z-score [7],PBM binding z-score [8],PBM binding z-score [9],PBM binding z-score [10],PBM binding z-score [11],PBM binding z-score [12],PBM binding z-score [13],PBM binding z-score [14],PBM binding z-score [15],PBM binding z-score [16],PBM binding z-score [17],PBM binding z-score [18]
GCTAGCAGGCCAGTTGGGTCACTCAATGACGGGC,0.163,0.353,-1.62,-2.01,-0.447,-0.0174,-0.643,0.497,-0.946,1.27,1.76,0.797,0.963,-1.01,0.522,1.45,0.0151,-0.361
AGAGCGAGGGCACGCTGAGTTGATAGCAGAGTAG,0.897,1.26,-0.714,-1.28,0.251,1.05,-0.217,0.737,-0.451,2.47,1,1.76,1.96,1.28,1.06,1.51,-0.183,1.48
GAAACGAGGGCAAGTTGATAGCAGAGTTTGATGG,5.01,4.04,0.483,0.387,0.633,0.91,1.01,0.741,-0.324,2.48,1.68,1.6,1.94,2.43,1.02,1.41,0.0214,1.97
CGTCCAAGGTCAAGGCCAGTGAAAGAGACTCGAA,2.93,3.4,0.269,-0.184,2.5,3.44,0.449,4.09,0.0458,5.19,3.8,5.88,6.13,3.31,5.24,3.71,2.15,1.61
ATCTCTAGGTAAGACTCAGTTCAGTGTAGAACGC,2.3,1.23,0.993,0.824,1.01,1.15,1.68,0.389,1.23,0.291,0.758,0.266,0.408,0.967,0.133,0.88,0.909,1.39
TCTGGTAGATCAAAGGTTAAGAAAGCCGAAGCCT,1.47,2.16,-0.482,0.322,0.978,1.97,0.168,2.79,0.25,1.91,1.4,1.89,0.73,0.747,3.05,1.33,-0.327,0.151
CGAAATAGGTCATTGACAGGACAGTGAATAGTAA,7.51,7.87,3.54,2.18,3.02,3.03,0.444,4.06,1.24,4.3,3.34,5.81,4.98,2.23,4.21,3.01,0.329,1.15
AGAATGAGGTTAAGATGAGGGAAACAGAATACAT,2.68,2.39,1.61,0.526,0.984,1.35,0.581,2.22,0.74,1.95,1.16,2.21,1.62,1.17,2.38,2.61,0.911,0.657
ACTTACGGGACAACGAGGTTATAGCACGCGTATA,0.742,0.83,0.547,1,0.641,0.83,0.728,0.933,0.919,1.03,1.17,0.768,1.24,0.749,1.03,1.69,0.953,1.94
CCTGCTAAGTCAATGGTCAGCTAAAGCAGCTCGC,0.121,-0.663,-1.16,-0.747,-0.2,-0.405,-0.531,-0.153,-0.807,0.498,0.12,-0.277,-0.302,0.497,-0.263,-0.402,-0.724,-0.804
TCTATTCGTTGATTAGGGCAACCGAAACAGCGGA,1.61,1.69,1.2,0.685,0.326,0.454,0.0175,0.417,-0.0226,0.637,0.244,0.485,0.548,0.758,0.477,0.404,0.073,-0.134
TCGAGTAGGTTAGGGGCATTCAGAATGGCGTCGA,1.95,1.44,-0.138,-0.987,1.13,0.245,0.264,0.141,-0.19,1.13,0.976,0.269,0.406,0.45,0.658,0.87,0.0711,0.98
TCTAGCAGGCCAGAGGTTCACTCAAGAGGTACGG,0.614,-0.232,-1.08,-0.88,-0.59,0.274,-0.691,0.324,-0.904,0.468,0.483,0.466,0.306,0.415,0.756,0.0642,-0.939,1.54
AATACAGGGTCAACGTAGGCCAGAGTACGCACAG,3.16,4.2,1.64,1.2,2.78,5.23,0.288,5.45,1.71,4.6,3.8,6.08,5.84,3.18,6.81,4.35,1.24,3.28
TCTAGCAGGCCAGAGGGTCACCCAAGAGGTACGG,0.386,0.974,-0.634,-0.348,0.411,2,-0.502,2.95,0.0468,2.43,2.74,3.04,2.17,-0.135,2.96,1.97,0.143,0.203
AGAAAGAGGTTATTAAGATCAGGGAATTGCGGTC,1.7,1.4,0.63,0.0238,1.2,1.38,0.96,1.93,1.28,1.97,1.12,1.78,1.29,1.26,2.21,1.39,0.443,0.737

Sequence,PBM binding z-score [1],PBM binding z-score [2],PBM binding z-score [3],PBM binding z-score [4],PBM binding z-score [5],PBM binding z-score [6],PBM binding z-score [7],PBM binding z-score [8],PBM binding z-score [9],PBM binding z-score [10],PBM binding z-score [11],PBM binding z-score [12],PBM binding z-score [13],PBM binding z-score [14],PBM binding z-score [15],PBM binding z-score [16],PBM binding z-score [17],PBM binding z-score [18]
TCGAGTAGGTTAGGGGCGTTCAGAATGGCGTCGA,1.69,1.26,0.15,-0.777,0.542,0.471,0.0132,0.223,-0.263,0.552,0.347,-0.19,-0.416,0.366,0.0753,0.432,-0.0731,0.527
TCTTGTAGATCAAGGAGGTTAAGAAAGCCTGAGT,1.66,0.772,0.58,0.0101,0.474,0.734,0.408,0.789,-0.0638,0.468,0.594,0.234,-0.0688,0.581,0.685,0.835,-0.069,0.29
GCTAGTTGGTCAGTAAAAGGTCACTCACCGGTCG,1.28,2.47,-0.335,0.0493,3.31,4.53,0.779,5.19,1.56,4.12,5.26,5.05,4.43,0.781,4.21,3.31,1.47,1.36
CCTGCGAGGTCAATGGTCAGCTAAAGCAGCTCGC,3.45,3.93,1.18,-0.453,2.42,4.55,0.99,4.6,0.55,5.07,4.2,6.01,5.99,4.37,5.95,3.8,2.37,3.63
ATCTCTAGGTAAAGTTCAGTGATAGATCGATAGA,2.28,2.44,1.4,1.48,1.9,1.92,1.96,1.35,1.69,2.71,2.44,2.15,2.58,1.56,1.42,1.2,0.236,2.09
ACAGACAGGTGAGTGAAGGTAACTCACCTGGACG,0.281,1.01,0.307,0.131,-0.03,-0.17,-0.14,0.495,-0.345,0.553,0.335,0.343,0.628,-0.647,0.429,1.83,-0.0711,-0.74
TGAATGAGATTATAAGATCAGGGAACGTTGCAAA,-1.28,-0.236,0.555,0.576,-1.31,-0.518,-0.193,-0.548,0.0948,-1.13,-1.01,-0.048,0.172,-1.08,-0.35,-0.424,-1.28,-0.262
GCGACTGGGGCAACGCAGGTTACCATAAGGTTGG,4.39,4.13,-0.305,-0.763,-0.0289,0.606,-0.69,0.702,-1.06,1.19,1.32,0.851,0.785,-0.722,0.638,2.88,0.105,-0.176
ATCGAAAGCTCGTGAGGTGAGTATACAGAAAGGC,-0.799,0.0817,0.275,0.0739,-0.405,-0.403,-0.674,-0.104,-0.351,0.0466,-0.145,-0.029,0.239,-0.842,-0.0851,1.52,0.723,-0.704
CTCGAAAGGTCGTGCTCAGGTGACTATACCAAAC,1.01,2.13,-0.324,0.674,1.85,3.67,0.399,4.75,0.319,4,3.17,5.21,3.82,2.15,4.78,4.26,1.69,0.845
CCTAGTTGGTCAGAAGGTCACACACCGGATATGA,1.63,2.85,1.32,0.414,4.39,3.98,1.29,4.56,3.08,3.85,4.46,4.85,4.38,0.926,4.4,3.12,1.59,2.21
TATACAGGGTCACAGGCCAGAGTACGAATGTCGA,2.88,5.43,2.95,3.73,3.45,4.32,0.522,5.21,1.31,4.8,3.83,5.96,5.41,2.61,6.79,3.92,1.94,2.51
TCTTTTAGATCAACAGGAGGTTAAGAAAGATCGA,2.11,0.854,1.33,1.69,0.914,1.3,0.393,1.6,0.513,0.952,0.623,1.24,0.914,1.31,1.48,1.08,-0.0396,-0.0983
ACACGGAGGACAAAGGTCAGAGCTACGCCAGTGA,0.363,3.8,0.472,-0.253,3.82,3.92,0.625,4.81,1.1,4.58,4.59,6.1,5.24,1.57,5.15,3.56,0.702,1.17
TCTCGGAGGACACGAAGGTCAGACCTTTCCAGAG,1.65,0.996,-0.713,-0.138,1.39,2.12,0.898,2.4,0.387,3.59,3.98,3.27,3.81,1.03,1.94,3.08,1.21,1.44

# — the supplement of paper PMC6555819
